Compound activity: PubChem BioAssay, National Center for Advancing Translational Sciences (NCATS)
Only some compounds are listed: those with a hit (about 5.2% of all), similar ones and a draw of the others.
FLuc inh = firefly luciferase inhibition. P08659. purified firefly luciferase, luminescence, 8 min. Potency, µM (top dose mostly 57.1 µM), actives largely listed as inhibitors. hit rate 2.2% among 72,000. AID 411; also: nearly all actives have a fitted effect of over 40% in size
Target sequence (P08659 whole entry, looked up): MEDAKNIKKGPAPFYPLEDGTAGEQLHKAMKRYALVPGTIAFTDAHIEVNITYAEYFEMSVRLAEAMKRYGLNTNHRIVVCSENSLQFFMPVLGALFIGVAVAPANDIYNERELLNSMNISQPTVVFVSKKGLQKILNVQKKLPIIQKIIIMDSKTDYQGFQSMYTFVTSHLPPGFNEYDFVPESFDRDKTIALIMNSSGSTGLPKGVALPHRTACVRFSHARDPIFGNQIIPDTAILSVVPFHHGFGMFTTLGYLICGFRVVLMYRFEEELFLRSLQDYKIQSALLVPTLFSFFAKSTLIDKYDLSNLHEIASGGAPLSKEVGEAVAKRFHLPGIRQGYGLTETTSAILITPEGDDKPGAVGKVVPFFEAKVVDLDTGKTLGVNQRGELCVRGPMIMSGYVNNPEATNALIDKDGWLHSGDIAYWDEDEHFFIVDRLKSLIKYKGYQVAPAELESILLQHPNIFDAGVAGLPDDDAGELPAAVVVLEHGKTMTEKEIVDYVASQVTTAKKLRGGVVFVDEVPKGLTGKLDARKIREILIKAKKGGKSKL
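Inhibition of light generation by firefly luciferase from ATP and luciferin was profiled with concentration-response curves per sample, ATP held at 10 uM within the enzyme's linear range. Plates were read by luminescence after an 8-minute ambient incubation.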
TSHR ag = TSH receptor (human) agonism | P16473 | hit rate 0.48% among 73,000 | HEK293-CNG-TSHR cells (CNG channel as cAMP sensor), membrane potential dye, cAMP | Potency, µM (titrated, usually from 57.1 µM), actives largely listed as activators; active = well fitted activation curve with a large enough effect in the main read-out, with a control signal flat, not every such curve was filed as active; inconclusive = small, poorly fitted or top-dose-only effect, or a change in a side signal; inactive = no such curve, though single readings can be large or run the other way; reference of the percent scale not stated here;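 also: the control signal comes from parental cells without the receptor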
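HEK 293 cells stably expressing TSHR and a modified CNG channel, with CNG-only parental cells as counterscreen, were preloaded 60 min at room temperature with membrane potential dye containing 100 uM RO 20-1724. Compound exposure was 30 min, and depolarization was read as fluorescence at 590 nm.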
HEK293 cAMP ctrl = raises cAMP in parental HEK293 cells, TSHR agonist counter-screen. parental HEK293 CNG cAMP sensor, membrane potential fluorescence. Potency, µM (doses to about 57.1 µM), usual class: activators. hit rate 2.5% among 73,000; also: nearly all actives have a fitted effect of over 55% in size
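Parental HEK 293 cells stably expressing a cAMP-gated CNG channel were loaded with membrane potential dye containing 100 uM RO 20-1724 for 60 min. Compound added for 30 min; depolarization read as fluorescence intensity at 590 nm.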
Bst PK mod = alters activity of Bacillus stearothermophilus pyruvate kinase | purified pyruvate kinase, luminescence ATP production; ribose 5-phosphate activator present at AC10 | Potency, µM | hit rate 1.2% among 51,000 | AID 361; in the data active = potency below about 11 µM; inconclusive = mostly about 12 µM to 25 µM;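 the screen sought inhibitors and activators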
A number is an active result; – = inactive; ? = inconclusive; · = no result given; [ ] = another dose, or the depositor's remark. Unless noted, calls follow the shape of the dose curve; as a rule, active = well fitted curve in the direction sought with a large enough effect; inconclusive = small, poorly fitted or top-dose-only effect, or another doubt; inactive = no such curve, though single readings can be large; an effect the other way counts as inactive or inconclusive.

SMILES | FLuc inh | TSHR ag | HEK293 cAMP ctrl | Bst PK mod
O=c1[nH]c(=O)n(Cc2ccccc2)c2c1CCC2 | – | – | – | –
Cc1cc(C)n(-c2nncc(-c3ccccc3)n2)n1 | – | – | – | ·
CCc1ccc2[nH]c(=O)c(CN(CCCN3CCOCC3)C(=O)Nc3ccccc3)cc2c1 | – | – | – | ·
CC1=Nc2ccccc2NC(=O)C1Sc1nnc(C)s1 (stereo unspecified) | – | – | – | –
Oc1c(-c2cc(-c3ccco3)[nH]n2)ccc2ccccc12 | 7.9µM | – | – | 8.3
CC(C)CCn1nnnc1C(c1ccc(N(C)C)cc1)N1CCN(C(=O)c2ccco2)CC1 (stereo unspecified) | – | – | – | –
CC(C)c1cc(C(=O)Nc2cc(Cl)ccc2O)no1 | 16µM | – | – | ·
CC(C)c1cc(C(=O)Nc2cccc(Cl)c2)no1 | 13µM | – | – | –
O=C(O)CCSc1nnnn1-c1ccccc1 | – | – | – | –
CCOCCCN(C(=O)Cn1nnc2ccccc21)C(C(=O)NCc1ccco1)c1ccncc1 (stereo unspecified) | – | – | – | –
COc1ccccc1OCc1nc(C#N)c(N2CC(C)CC(C)C2)o1 (stereo unspecified) | – | ? | 13µM | ·
Clc1ccc2c(c1)C1OCCC1C(c1ccco1)N2 (stereo unspecified) | 16µM | · | – | 9.6
CCC(=O)NCCC(c1ccco1)c1ccccc1OC (stereo unspecified) | – | – | – | –
CCC(=O)Nc1cc2nn(-c3ccc(OC)cc3)nc2cc1C | 1.26µM | – | – | 3.44
CCc1nnc(NC(=O)CSc2nnc(-c3ccoc3C)n2-c2ccc(C)cc2)s1 | – | 16µM | – | –
Nc1ncnc2c1ncn2[C@@H]1O[C@H](CO)[C@@H](O)[C@H]1O | – | · | · | –
CN(C)Cc1ccccc1-c1nc(N(C)Cc2ccco2)c2ccccc2n1 | –[2.29 µM] | ? | 13µM | ·
O=C(Nc1ccc2c(c1)OCCO2)c1ccc(CN2CCOCC2)cc1 | 16µM | – | – | ·
COc1cc(-c2nnc3sc(-c4cccs4)nn23)cc(OC)c1OC | – | – | – | 2.8
c1cncc(Nc2nc(-c3cccnc3)cs2)c1 | – | – | – | ·
Nc1nc2ccc(N3CCOCC3)cc2s1 | 15.8µM | – | – | –
COc1ccc(-n2nnnc2-c2cccc(OC)c2)cc1 | – | ? | ? | –
Brc1ccccc1-c1nnc(CSc2nnnn2-c2ccccc2)o1 | – | –[11.4 µM] | – | –
CCC/C=C(\CCC)C(NP(=O)(c1ccccc1)c1ccccc1)c1ccc(-c2ccccc2)cc1 (stereo unspecified) | · | – | – | ·
CC(=O)c1cccc(NC(=O)c2cc(-c3ccc(F)cc3)on2)c1 | – | – | – | –
SMILES | FLuc inh | TSHR ag | HEK293 cAMP ctrl | Bst PK mod
c1ccc2c(c1)ccc1nnc(-c3ccc4c(c3)OCO4)n12 | – | – | – | ·
Cc1ccc(OCC(=O)Nc2cccc(-c3nnc(-c4ccccc4)o3)c2)cc1 | – | ? | ? | –
CC(C)C(NC(=O)C1CCCCC1)C(=O)Nc1ccc2c(c1)OCCO2 (stereo unspecified) | 13µM | – | – | ?
N#Cc1cccc(C(c2nnnn2Cc2ccccc2)N2CCCC2)c1 (stereo unspecified) | – | – | – | –
Clc1cccc(-c2nnc(-c3ccccc3)o2)c1 | 5µM | ? | ? | ·
Cc1cc(NC(=O)COc2cccc(C)c2C)no1 | – | – | – | ·
Cn1ccnc1SCC(=O)Nc1ccc2ccccc2c1 | 13µM | – | – | –
COCCN(CCOC)C(=O)c1sc2nc(-c3ccccc3)cn2c1C | – | – | – | –
Cn1ccnc1SCC(=O)c1cc2ccccc2o1 | – | – | – | –
COc1ccccc1CNc1cc(-c2ccccc2C(F)(F)F)ncn1 | –[2.29 µM] | ? | ? | ·
CC(C)Oc1ccc(C(=O)Nc2ccc(N(C)C)cc2)cc1 | 3.2µM | –[11.4 µM] | –[11.4 µM] | ·
O=C(CSc1nc2ccccc2nc1SCC(=O)N1CCCCC1)N1CCCCC1 | · | 25µM | – | ·
Cn1cccc1C(=O)Nc1nc(-c2ccccn2)cs1 | 20µM | ? | ? | –
CCc1ccc2oc(-c3cccc(NC(=O)c4cccnc4)c3)nc2c1 | 5µM | – | – | 4.1
Cc1ccc(C(=O)Nc2ccccc2C(=O)NC(CC(=O)O)C(=O)O)cc1 (stereo unspecified) | 32µM | – | – | ·
CC(C)C(=O)Nc1ccc(NC(=O)c2ccccn2)cn1 | 13µM | – | – | –
Nc1ncnc2c1ncn2[C@@H]1O[C@@H](CO)[C@H](O)[C@@H]1O | – | ? | 25µM | ·
COc1ccc(S(=O)(=O)N2CCCCC2)cc1C(C)C | – | ? | 32µM | –
Cn1c2ccccc2c2c(C(=O)NCC3CCCO3)cn(C3CCCC3)c(=O)c21 (stereo unspecified) | 13µM | – | – | ·
COc1cccc(NC(=O)c2ccc(CN3CCOCC3)cc2)c1 | ? | – | – | ·
CCn1c(SCC(=O)N2CCN(c3ccccc3)CC2)nc2c(c1=O)SC(C)C2 (stereo unspecified) | – | ? | 25µM | ·
Cc1ccc2c(c1)c1c3n2CCN=C3CCC1 | – | – | – | –
COc1ccc(C(=O)N2CCC3(CCCN(c4ccncc4)C3)CC2)cc1 | –[11.4 µM] | ? | 13µM | ·
CSCSC1=C(C#N)C(c2ccc(Cl)cc2)C(C(C)=O)=C(C)N1 (stereo unspecified) | – | ? | 25.1µM | ·
O=C(CCC1CCCCC1)Nc1c2c(nn1-c1ccc(F)cc1)CS(=O)(=O)C2 | – | ? | 3.2µM | –
SMILES | FLuc inh | TSHR ag | HEK293 cAMP ctrl | Bst PK mod
O=C(O)CCC(=O)Nc1nc(-c2ccccc2)cs1 | – | – | – | –
Cc1nn2c(N3CCN(c4ccccn4)CC3)cc(C(C)C)nc2c1-c1ccccc1 | – | – | – | –
Cc1cc(C(=O)Nc2ccc3c(c2)OCCO3)c(C)o1 | 16µM | – | – | –
O=c1c2[nH]c3ccccc3c2ncn1C1CCCCC1 | – | ? | – | ·
CSc1cccc(NC(=O)Nc2ccccc2)c1 | 10µM | –[11.4 µM] | –[11.4 µM] | ·
O=C(Nc1ccc2c(c1)CCC2)c1cnccn1 | 25µM | – | – | ·
COc1ccc(-c2noc(CSc3nc(-c4ccccc4)cc(=O)[nH]3)n2)cc1OC | – | 16µM | – | –
COc1ccc(CCC(C(O)C(F)(F)F)S(=O)c2ccccc2)cc1 (stereo unspecified) | – | – | – | –
Cc1ccc(-n2c(=O)[nH]c3c(C(N)=O)nc(CC(C)C)nc32)cc1 | – | –[11.4 µM] | – | –
Cc1nnc(SCC(=O)N2CCOCC2)c2ccccc12 | – | · | · | –
CC(C)CCNC(=O)NC(=O)CSc1nnc2ccccn12 | – | – | – | –
c1ccc(CC2CCN(C(c3cccs3)c3nnnn3C3CCCC3)CC2)cc1 (stereo unspecified) | – | ? | ? | –
Cc1nc(Nc2nc3ccccc3o2)nc2c1CCC2 | 7.9µM | – | – | ·
CCOC(=O)c1c(C)n(CC(O)c2ccccc2)c2ccc(O)cc12 (stereo unspecified) | – | 25µM | – | –
